Results filed as inconclusive are left out. Calls of active or inactive are those of the source. Unless noted, calls follow the shape of the dose curve; as a rule, active = well fitted curve in the direction sought with a large enough effect in the repeat runs; inconclusive = weak or mixed curves; inactive = no such curve, though single readings can be large; an effect the other way counts as inactive or inconclusive.
Tests used:
[1] = qHTS assay for small molecule agonists of the p53 signaling pathway (AID 651631; calls by dose curve; also: nearly all actives have a fitted effect of over 15% in size)
Method in brief: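 Testing took place in human colorectal HCT-116 cells with stable p53RE-driven beta-lactamase. After 16 h of compound exposure at 37 °C, a FRET substrate was added and fluorescence recorded 2 h later.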

[2] = qHTS assay for small molecules that induce genotoxicity in human embryonic kidney cells expressing luciferase-tagged ATAD5 (AID 651632); also: nearly all actives have a fitted effect of over 15% in size
Method in brief: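 HEK293T cells carrying a luciferase reporter tagged to ATAD5 were exposed to compound or DMSO vehicle for 16 hr at 37C, 5% CO2. Amplite was added, and after 30 min at room temperature luciferase activity was read as a marker of ATAD5 induction.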

[3] = qHTS assay for small molecule agonists of the p53 signaling pathway - cell viability (AID 651633; calls by dose curve; also: series mostly up to about 83 µM; nearly all actives have a fitted effect of over 30% in size)
Method in brief: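 p53RE-bla cells, seeded at 4,000 per well and rested 5 h at 37 C/5% CO2, received compounds in DMSO for 16 h at 37 C. CellTiter-Glo was then added, and luminescence was read after 30 min at room temperature to gauge cytotoxicity.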

[4] = qHTS assay for small molecules that induce genotoxicity in human embryonic kidney cells expressing luciferase-tagged ATAD5 - cell viability (AID 651634; calls by dose curve; also: nearly all actives have a fitted effect of over 25% in size)
Method in brief: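 HEK293T cells expressing luciferase-tagged ATAD5 were exposed to compound or DMSO for 15.5 hr at 37C, 5% CO2. Viability was then read as live-cell protease activity by CellTiter-Fluor fluorescence after 30 min at 37C.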

[5] = qHTS assay for small molecule disruptors of the mitochondrial membrane potential - cell viability (AID 720634; calls by dose curve;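 also: human HepG2 liver cancer cells; series mostly up to about 83 µM; nearly all actives have a fitted effect of over 20% in size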)
Method in brief: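 HepG2 cells seeded overnight at 37 C, then exposed to compound or DMSO for 1 hr at 37 C, 5% CO2. m-MPI dye added, then CellTiter-Glo for 30 min at room temperature; viability read as ATP luminescence.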

[6] = qHTS assay for small molecule disruptors of the mitochondrial membrane potential (AID 720635)
Method in brief: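 HepG2 cells (2,000/well) attached overnight at 37C, then took compound for 1 hr at 37C, 5% CO2. Mito-MPS dye was added for 30 min; fluorescence was read at 490/535 nm (monomers) and 540/590 nm (aggregates).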

[7] = qHTS assay to test for compound auto fluorescence at 590 nm (red) in HepG2 cells (AID 720674)
Method in brief: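 Intrinsic compound fluorescence in the red window (Ex/Em 540/590 nm) is measured in attached HepG2 cells exposed for 1 hr, DMSO vehicle as baseline, benchmarked to Rose Bengal sodium.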

[8] = qHTS assay to test for compound auto fluorescence at 535 nm (green) in HepG2 cells (AID 720675)
[9] = qHTS assay to test for compound auto fluorescence at 460 nm (blue) in HEK293 cells (AID 720678)
Method in brief: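 HEK293 cells (2,000 per well, medium with 10% dialyzed FBS) attached for 4-5 hr at 37C, then received compound and stood overnight at 37C, 5% CO2. Blue fluorescence was read at Ex/Em 405/460 nm and expressed relative to triamterene.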

[10] = qHTS assay to test for compound auto fluorescence at 590 nm (red) in HEK293 cells (AID 720679)
Method in brief: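 HEK293 cells (2,000/well, medium with 10% dialyzed FBS) attached for 4-5 hr at 37C, received 23 nL compound and were incubated overnight at 37C, 5% CO2. Red fluorescence was then read at 540/590nm Ex/Em, referenced to Rose Bengal sodium.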

[11] = qHTS assay to test for compound auto fluorescence at 535 nm (green) in HEK293 cells (AID 720680)
[12] = qHTS assay to test for compound auto fluorescence at 460 nm (blue) in HEK293 cell free culture (AID 720681)
Method in brief: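 Test compounds were pinned into cell-free culture medium (DMEM with 10% FBS) and fluorescence was read directly at Ex/Em 405/460 nm. Signals were expressed as fluorescence equivalents of triamterene, with DMSO vehicle as control.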

[13] = qHTS assay to test for compound auto fluorescence at 535 nm (green) in HEK293 cell free culture (AID 720682)
Method in brief: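 DMEM + 10% FBS, cell-free; cpd or DMSO pinned in; Ex485/Em535 read; output as fluorescein-equivalent signal.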

[14] = qHTS assay to test for compound auto fluorescence at 590 nm (red) in HEK293 cell free culture (AID 720683)
Method in brief: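 Tox21 10K library compounds were pinned into cell-free DMEM with 10% FBS and fluorescence was read at excitation 540 nm. Activity is expressed as Rose Bengal sodium equivalency.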

[15] = qHTS assay to test for compound auto fluorescence at 590 nm (red) in HepG2 cell free culture (AID 720684)
Method in brief: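 Red fluorescence (540 nm excitation, 590 nm emission) was measured after compound transfer into cell-free MEM supplemented with 10% FBS. Values are equivalencies against Rose Bengal sodium.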

[16] = qHTS assay to test for compound auto fluorescence at 460 nm (blue) in HepG2 cell free culture (AID 720685)
Method in brief: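 Compound (23 nL) or DMSO pinned into cell-free MEM with 10% FBS; blue fluorescence read at 405/460 nm excitation/emission, expressed as auto-fluorescence equivalency to triamterene.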

[17] = qHTS assay to test for compound auto fluorescence at 535 nm (green) in HepG2 cell free culture (AID 720686)
[18] = qHTS assay to test for compound auto fluorescence at 460 nm (blue) in HepG2 cells (AID 720687)
Method in brief: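 Cells (2,000/well in MEM with 10% FBS) attached overnight at 37 C, then were exposed to compound or DMSO for 1 hr at 37 C, 5% CO2. Fluorescence read at Ex/Em 405/460 nm, expressed as triamterene-equivalent signal.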

[19] = molecular target: Glucocorticoid receptor (Homo sapiens) (UniProt P04150); assay: qHTS assay to identify small molecule agonists of the glucocorticoid receptor (GR) signaling pathway (AID 720691; active = well fitted activation curve with a large enough effect in the signal ratio in the repeat runs, not every such curve was filed as active; the % refers to the signal ratio)
Method in brief: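 GR-bla HeLa cells (beta-lactamase reporter under glucocorticoid response element) were plated 4 h at 37 C/5% CO2, given compounds in DMSO, and incubated 18 h at 37 C. LiveBLAzer B/G FRET substrate was added for 2 h at room temperature, then fluorescence intensity read.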

[20] = molecular target: Glucocorticoid receptor (Homo sapiens) (UniProt P04150); assay: qHTS assay to identify small molecule antagonists of the glucocorticoid receptor (GR) signaling pathway (AID 720692; active = well fitted inhibition curve with a large enough effect in the signal ratio in the repeat runs, not every such curve was filed as active; the % refers to the signal ratio)
Method in brief: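 GR-bla HeLa cells (beta-lactamase reporter under glucocorticoid response element) were pre-plated 4 h at 37 C, treated with compounds plus 5 nM dexamethasone (final) for 18 h, then read by LiveBLAzer B/G FRET fluorescence after 2 h.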
% is scaled to controls: 0 for no effect and ±100 for the full control effect.

Chain of Glucocorticoid receptor (Homo sapiens) (P04150 whole entry, looked up): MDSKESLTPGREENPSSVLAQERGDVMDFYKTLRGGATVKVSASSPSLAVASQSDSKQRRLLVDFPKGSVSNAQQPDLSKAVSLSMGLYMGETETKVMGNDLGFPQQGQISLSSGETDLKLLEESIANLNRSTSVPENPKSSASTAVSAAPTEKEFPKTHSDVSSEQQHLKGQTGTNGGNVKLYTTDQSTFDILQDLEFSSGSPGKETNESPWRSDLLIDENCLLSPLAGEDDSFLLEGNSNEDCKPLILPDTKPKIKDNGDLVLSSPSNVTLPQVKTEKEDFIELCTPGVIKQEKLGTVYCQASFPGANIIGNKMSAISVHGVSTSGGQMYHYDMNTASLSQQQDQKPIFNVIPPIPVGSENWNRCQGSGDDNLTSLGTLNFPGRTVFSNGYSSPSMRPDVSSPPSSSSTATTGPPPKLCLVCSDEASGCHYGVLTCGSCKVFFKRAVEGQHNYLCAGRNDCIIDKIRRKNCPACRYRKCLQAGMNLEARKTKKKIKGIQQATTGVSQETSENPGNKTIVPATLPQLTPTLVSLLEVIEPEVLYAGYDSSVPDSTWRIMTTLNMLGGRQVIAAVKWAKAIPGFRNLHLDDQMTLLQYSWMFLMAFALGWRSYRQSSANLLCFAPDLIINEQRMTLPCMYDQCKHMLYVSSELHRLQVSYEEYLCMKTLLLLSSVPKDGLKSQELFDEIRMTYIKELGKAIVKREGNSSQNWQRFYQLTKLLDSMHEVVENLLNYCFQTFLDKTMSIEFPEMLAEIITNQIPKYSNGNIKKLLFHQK

NC[C@H]1O[C@H](O[C@H]2[C@H](O)[C@@H](O[C@H]3O[C@H](CO)[C@@H](O)[C@H](N)[C@H]3O)[C@H](N)C[C@@H]2N)[C@H](N)[C@@H](O)[C@@H]1O
inactive: Potency [1] | Potency [2] | outcome [3] | outcome [4] | outcome [5] | Potency [6] | outcome [7] | outcome [8] | outcome [9] | outcome [10] | outcome [11] | outcome [12] | outcome [13] | outcome [14] | outcome [15] | outcome [16] | outcome [17] | outcome [18] | Potency [19] | outcome [20]

CCCC(=O)OC
inactive: Potency [1] | Potency [2] | outcome [3] | outcome [4] | outcome [5] | Potency [6] | outcome [7] | outcome [8] | outcome [9] | outcome [10] | outcome [11] | outcome [12] | outcome [13] | outcome [15] | outcome [16] | outcome [17] | outcome [18]

CCCc1ccc(O)c(OC)c1
inactive: Potency [1] | Potency [2] | outcome [3] | outcome [4] | outcome [5] | Potency [6] | outcome [7] | outcome [8] | outcome [9] | outcome [10] | outcome [11] | outcome [12] | outcome [13] | outcome [14] | outcome [15] | outcome [16] | outcome [17] | Potency [19] | outcome [20]

COCCCOc1cc(C[C@@H](C[C@H](N)[C@@H](O)C[C@H](C(=O)NCC(C)(C)C(N)=O)C(C)C)C(C)C)ccc1OC
inactive: Potency [1] | Potency [2] | outcome [3] | outcome [4] | outcome [5] | Potency [6] | outcome [7] | outcome [8] | outcome [10] | outcome [11] | outcome [12] | outcome [13] | outcome [15] | outcome [16] | outcome [17] | outcome [18] | Potency [19] | outcome [20]

C=C(C)C(=O)OCCOC1CC2CC1C1C=CCC21 (stereo unspecified)
inactive: Potency [1] | Potency [2] | outcome [3] | outcome [4] | outcome [5] | outcome [7] | outcome [8] | outcome [9] | outcome [10] | outcome [11] | outcome [12] | outcome [13] | outcome [14] | outcome [15] | outcome [16] | outcome [17] | outcome [18]

O=P(O)(O)C(O)(Cc1cccnc1)P(=O)(O)O
inactive: Potency [1] | Potency [2] | outcome [3] | outcome [4] | outcome [5] | Potency [6] | outcome [7] | outcome [8] | outcome [9] | outcome [10] | outcome [12] | outcome [13] | outcome [14] | outcome [15] | outcome [16] | outcome [17] | outcome [18]

CC(O)C(CO)C(C)O (stereo unspecified)
inactive: Potency [1] | Potency [2] | outcome [3] | outcome [4] | outcome [5] | Potency [6] | outcome [7] | outcome [10] | outcome [11] | outcome [12] | outcome [13] | outcome [14] | outcome [15] | outcome [16] | outcome [17] | outcome [18] | outcome [20]

CC(C)(C)OC(=O)c1ccccc1C(=O)O
inactive: Potency [1] | Potency [2] | outcome [3] | outcome [4] | outcome [5] | Potency [6] | outcome [7] | outcome [9] | outcome [10] | outcome [11] | outcome [12] | outcome [13] | outcome [15] | outcome [16] | outcome [17] | outcome [18]

Cc1ccc(O)c([N+](=O)[O-])c1
inactive: Potency [1] | Potency [2] | outcome [3] | outcome [4] | outcome [5] | Potency [6] | outcome [7] | outcome [8] | outcome [10] | outcome [11] | outcome [12] | outcome [13] | outcome [14] | outcome [15] | outcome [16] | outcome [17] | outcome [18]

OCCC(F)(F)C(F)(F)C(F)(F)C(F)(F)C(F)(F)C(F)(F)F
inactive: Potency [1] | Potency [2] | outcome [3] | outcome [4] | outcome [5] | Potency [6] | outcome [7] | outcome [8] | outcome [9] | outcome [10] | outcome [11] | outcome [12] | outcome [13] | outcome [15] | outcome [16] | outcome [17] | outcome [18] | Potency [19] | outcome [20]

C[C@]12C=CC(=O)C=C1[C@@H](F)C[C@@H]1[C@@H]2[C@@H](O)C[C@@]2(C)[C@H]1CC[C@]2(O)C(=O)CO
inactive: Potency [1] | Potency [2] | outcome [3] | outcome [4] | outcome [5] | Potency [6] | outcome [7] | outcome [8] | outcome [9] | outcome [10] | outcome [11] | outcome [12] | outcome [13] | outcome [14] | outcome [15] | outcome [16] | outcome [18]

O=C(O)CCC(=O)Nc1ccc(S(=O)(=O)Nc2nccs2)cc1
inactive: Potency [1] | Potency [2] | outcome [3] | outcome [4] | outcome [5] | Potency [6] | fluorescence, relative to Rose Bengal [7] -0.131% [at 18.6 µM] | fluorescence, % of fluorescein control [8] -0.003% [at 18.6 µM] | fluorescence, % of triamterene [9] 0.029% [at 18.6 µM] | fluorescence, % of fluorescent control [10] -0.0693% [at 18.6 µM] | fluorescence, % of fluorescein [11] 0.032% [at 18.6 µM] | fluorescence, % of fluorescent control [12] -0.0604% [at 18.6 µM] | activity change [13] 0.0309% [at 18.6 µM] | fluorescence, % of fluorescent control [14] 0.0244% [at 18.6 µM] | fluorescence, % of Rose Bengal [15] 0.477% [at 18.6 µM] | fluorescence, % of fluorescent control [16] -0.0059% [at 18.6 µM] | fluorescence, % of fluorescent control [18] -0.0217% [at 18.6 µM] | Potency [19] | outcome [20]

C=CCOC(=O)CCCCCCCC
inactive: Potency [1] | Potency [2] | outcome [3] | outcome [4] | outcome [5] | Potency [6] | outcome [7] | outcome [8] | outcome [9] | outcome [10] | outcome [11] | outcome [12] | outcome [13] | outcome [14] | outcome [15] | outcome [16] | outcome [17] | outcome [18]

CCOCCOCCOC(C)=O
inactive: Potency [1] | Potency [2] | outcome [3] | outcome [4] | outcome [5] | Potency [6] | outcome [7] | outcome [8] | outcome [9] | outcome [10] | outcome [11] | outcome [12] | outcome [13] | outcome [14] | outcome [15] | outcome [16] | outcome [17] | outcome [18] | Potency [19] | outcome [20]
